Results on 10 compounds are retold here after PMC5540273 (PLoS ONE, 2017).
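Note: kd values determined as follow-up on hits from a single-replicate KINOMEscan panel screen.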

The subject of the first assay is PDGFRA.
By Kd is commonly meant the concentration at which binding is half-saturated. A lower Kd goes with higher affinity. Regarding `O=C(Nc1ccccc1)Nc1ccc(Oc2ccc3nccn3n2)cc1`, binding was put at a Kd of 71 nM. This counts as double-digit nanomolar.

For the compound `Cc1ccc(NC(=O)c2cccc(C#N)c2)cc1-c1ccc(C(=O)Nc2ccncc2)cc1` [GSK1398463], the Kd was 170 nM.

On to `Cn1ccc2ncnc(Oc3ccc(NC(=O)Nc4cccnc4)c(Cl)c3)c21`, for which binding was put at a Kd of 110 nM.

In the next assay the test system is PDGFRB.
On to `O=C(Nc1ccccc1)Nc1ccc(Oc2ccc3nccn3n2)cc1`, for which the dissociation constant (Kd) was 62 nM.

The compound `O=C(Nc1n[nH]c2nc(-c3ccco3)c(Br)cc12)c1ccc(CN2CCCC2)cc1.O=C(O)[C@H](O)[C@@H](O)C(=O)O` [SB-742352] yielded a dissociation constant (Kd) of 67 nM.

`Cc1ccc(NC(=O)c2cccc(C#N)c2)cc1-c1ccc(C(=O)Nc2ccncc2)cc1` [GSK1398463] showed a Kd of 13 nM. Against the preceding compound, the Kd is about 5.2-fold lower.

In turn, `COc1cc2c(Nc3cccc(NC(=O)c4ccccc4)c3)ncnc2cc1OCCCN1CCOCC1` [GSK223810] displayed a Kd of 560 nM. This Kd is about 43-fold higher than that of the compound before.

`Cn1ccc2ncnc(Oc3ccc(NC(=O)Nc4cccnc4)c(Cl)c3)c21` registered a Kd of 95 nM.

The compound `COc1ccc(NC(=O)Nc2ccc(C)c(-c3ccc(C(=O)Nc4ccncc4)cc3)c2)cc1` [GSK1398475] registered a Kd of 48 nM.

`CC(=O)Nc1n[nH]c2ncc(-c3ccccc3)cc12` [SB-548492] registered a Kd of 270 nM. Against the preceding compound, the Kd is about 5.6-fold higher.

In the next assay the test system is PDPK1.
The compound `Nc1nc(-c2ccc3c(N)n[nH]c3c2)cc(N2CCCCC2)n1` [GSK2228768] had a Kd of 540 nM.

`CC(C)(C)OC(=O)NC1CCCN(c2cc(-c3ccc4c(N)n[nH]c4c3)nc(N)n2)C1` (centres unmarked) [GSK2286096] returned a Kd of 37 nM.

`COc1cc2c(Nc3cccc(NC(=O)c4ccccc4)c3)ncnc2cc1OCCCN1CCOCC1` [GSK223810] yielded a Kd above 10000 nM.

The compound `CSc1ccc(NC2=C(c3ccccc3Cl)C(=O)NC2=O)cc1` [SB-342411] yielded a Kd above 10000 nM.
